Test results reported in the supplement of paper PMC8728848.
About 410 targets per protein were measured; listed, in parts, are those with the strongest signals and a random draw of the rest.

Key:
Assay in all cases: glycan array binding signal (z-score within array); higher = stronger binding
Details in all cases: glycan notation: IUPAC condensed, linker removed
[1] = target: Fuc(a1-2)Gal(b1-3)[Fuc(a1-4)]GlcNAc(b1-2)Man(a1-3)[Fuc(a1-2)Gal(b1-3)[Fuc(a1-4)]GlcNAc(b1-2)Man(a1-6)]Man(b1-4)GlcNAc(b1-4)[Fuc(a1-6)]GlcNAc(b1-4)[Fuc(a1-6)]GlcNAc
Method in brief: (§1)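 The Consortium for Functional Glycomics database supplied 3228 glycan arrays, of which those lacking an available protein sequence were dropped. The binding signal, a within-array Z-score, was averaged across arrays of the same protein sequence and across linkers. Negative scores can be read as non-binding.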

Fuc(a1-2)Gal6S(b1-4)Glc = target: Fuc(a1-2)Gal6S(b1-4)Glc
Method in brief: as §1

[2] = target: Fuc(a1-2)[Gal(a1-3)]Gal(b1-3)GlcNAc(b1-2)Man(a1-3)[Fuc(a1-2)[Gal(a1-3)]Gal(b1-3)GlcNAc(b1-2)Man(a1-6)]Man(b1-4)GlcNAc(b1-4)[Fuc(a1-6)]GlcNAc
Method in brief: as §1

[3] = target: Fuc(a1-2)[Gal(a1-3)]Gal(b1-3)GlcNAc(b1-6)GalNAc
Method in brief: as §1

[4] = target: Fuc(a1-2)[Gal(a1-3)]Gal(b1-4)GlcNAc(b1-2)Man(a1-3)[Fuc(a1-2)[Gal(a1-3)]Gal(b1-4)GlcNAc(b1-2)Man(a1-6)]Man(b1-4)GlcNAc(b1-4)[Fuc(a1-6)]GlcNAc
Method in brief: as §1

[5] = target: Fuc(a1-2)[Gal(a1-3)]Gal(b1-4)GlcNAc(b1-3)[Fuc(a1-2)[Gal(a1-3)]Gal(b1-4)GlcNAc(b1-6)]GalNAc
Method in brief: as §1

[6] = target: Fuc(a1-2)[Gal(a1-3)]Gal(b1-4)GlcNAc(b1-6)GalNAc
Method in brief: as §1

[7] = target: Fuc(a1-2)[Gal(a1-4)]Gal(b1-4)GlcNAc
Method in brief: as §1

[8] = target: Fuc(a1-2)[GalNAc(a1-3)]Gal(b1-3)GalNAc(a1-3)[Fuc(a1-2)]Gal(b1-4)GlcNAc
Method in brief: as §1

[9] = target: Fuc(a1-2)[GalNAc(a1-3)]Gal(b1-3)GlcNAc(b1-2)Man(a1-3)[Fuc(a1-2)[GalNAc(a1-3)]Gal(b1-3)GlcNAc(b1-2)Man(a1-6)]Man(b1-4)GlcNAc(b1-4)[Fuc(a1-6)]GlcNAc
Method in brief: as §1

[10] = target: Fuc(a1-3)[Gal(b1-4)]GlcNAc(b1-3)Gal(b1-4)[Fuc(a1-3)]GlcNAc
Method in brief: as §1

[11] = target: Fuc(a1-3)[Gal(b1-4)]GlcNAc(b1-3)Gal(b1-4)[Fuc(a1-3)]GlcNAc(b1-3)Gal(b1-4)[Fuc(a1-3)]GlcNAc
Method in brief: as §1

[12] = target: Gal(b1-3)GalNAc(a1-3)[Fuc(a1-2)]Gal(b1-4)Glc
Method in brief: as §1

[13] = target: Gal(b1-3)GlcNAc(b1-2)Man(a1-3)[Gal(b1-3)GlcNAc(b1-2)Man(a1-6)]Man(b1-4)GlcNAc(b1-4)[Fuc(a1-6)]GlcNAc
Method in brief: as §1

[14] = target: Gal(b1-3)GlcNAc(b1-2)Man(a1-3)[GlcNAc(b1-4)][Gal(b1-3)GlcNAc(b1-2)Man(a1-6)]Man(b1-4)GlcNAc(b1-4)GlcNAc
Method in brief: as §1

[15] = target: Gal(b1-3)GlcNAc(b1-2)[Gal(b1-3)GlcNAc(b1-6)]Man(a1-6)[Gal(b1-3)GlcNAc(b1-2)Man(a1-3)]Man(b1-4)GlcNAc(b1-4)GlcNAc
Method in brief: as §1

[16] = target: Gal(b1-3)GlcNAc(b1-3)Gal(b1-4)GlcNAc(b1-3)Gal(b1-4)GlcNAc(b1-2)[Gal(b1-3)GlcNAc(b1-3)Gal(b1-4)GlcNAc(b1-3)Gal(b1-4)GlcNAc(b1-6)]Man(a1-6)[Gal(b1-3)GlcNAc(b1-3)Gal(b1-4)GlcNAc(b1-3)Gal(b1-4)GlcNAc(b1-2)Man(a1-3)]Man(b1-4)GlcNAc(b1-4)[Fuc(a1-6)]GlcNAc
Method in brief: as §1

Gal(b1-4)Glc = target: Gal(b1-4)Glc
Method in brief: as §1

[17] = target: Gal(b1-4)GlcNAc(b1-2)Man(a1-3)Man(b1-4)GlcNAc(b1-4)GlcNAc
Method in brief: as §1

[18] = target: Gal(b1-4)GlcNAc(b1-2)Man(a1-3)[Gal(b1-4)GlcNAc(b1-2)Man(a1-6)][GlcNAc(b1-4)]Man(b1-4)GlcNAc(b1-4)[Fuc(a1-6)]GlcNAc
Method in brief: as §1

[19] = target: Gal(b1-4)GlcNAc(b1-3)Gal(b1-3)GlcNAc
Method in brief: as §1

[20] = target: Gal(b1-4)GlcNAc(b1-3)Gal(b1-4)GlcNAc(b1-2)[Gal(b1-4)GlcNAc(b1-3)Gal(b1-4)GlcNAc(b1-6)]Man(a1-6)[Gal(b1-4)GlcNAc(b1-3)Gal(b1-4)GlcNAc(b1-2)Man(a1-3)]Man(b1-4)GlcNAc(b1-4)GlcNAc
Method in brief: as §1

[21] = target: Gal(b1-4)GlcNAc(b1-3)Gal(b1-4)GlcNAc(b1-3)Gal(b1-4)GlcNAc(b1-3)Gal(b1-4)GlcNAc(b1-3)Gal(b1-4)GlcNAc(b1-2)[Gal(b1-4)GlcNAc(b1-3)Gal(b1-4)GlcNAc(b1-3)Gal(b1-4)GlcNAc(b1-3)Gal(b1-4)GlcNAc(b1-3)Gal(b1-4)GlcNAc(b1-6)]Man(a1-6)[Gal(b1-4)GlcNAc(b1-3)Gal(b1-4)GlcNAc(b1-3)Gal(b1-4)GlcNAc(b1-3)Gal(b1-4)GlcNAc(b1-3)Gal(b1-4)GlcNAc(b1-2)Man(a1-3)]Man(b1-4)GlcNAc(b1-4)[Fuc(a1-6)]GlcNAc
Method in brief: as §1

[22] = target: Gal(b1-4)GlcNAc(b1-3)GalNAc
Method in brief: as §1

Gal3S4S(b1-4)GlcNAc = target: Gal3S4S(b1-4)GlcNAc
Method in brief: as §1

Gal6S(b1-3)GlcNAc6S = target: Gal6S(b1-3)GlcNAc6S
Method in brief: as §1

Gal6S(b1-4)Glc6S = target: Gal6S(b1-4)Glc6S
Method in brief: as §1

Gal6S(b1-4)GlcNAc = target: Gal6S(b1-4)GlcNAc
Method in brief: as §1

Gal6S(b1-4)GlcNAc6S = target: Gal6S(b1-4)GlcNAc6S
Method in brief: as §1

[23] = target: GlcNAc(a1-4)Gal(b1-4)GalNAc
Method in brief: as §1

B1: Cohesin-hLangerin (Homo sapiens) (protein)
chain: LDDLDAVRIKVDTVNAKPGDTVRIPVRFSGIPSKGIANCDFVYSYDPNVLEIIEIEPGDIIVDPNPDKSFDTAVYPDRKIIVFLFAEDSGTGAYAITKDGVFATIVAKVKEGAPNGLSVIKFVEVGGFANNDLVEQKTQFFDGGANVGDTTEPATPTTPVTTPTTTDDLDAASYPRFMGTISDVKTNVQLLKGRVDNISTLDSEIKKNSDGMEAAGVQIQMVNESLGYVRSQFLKLKTSVEKANAQIQILTRSWEEVSTLNAQIPELKSDLEKASALNTKIRALQGSLENMSKLLKRQNDILQVVSQGWKYFKGNFYYFSLIPKTWYSAEQFCVSRNSHLTSVTSESEQEFLYKTAGGLIYWIGLTKAGMEGDWSWVDDTPFNKVQSARFWIPGEPNNAGNNEHCGNIKAPSLQAWNDAPCDKTFLFICKRPYVPSEPHHHHHH
[1]
  glycan array binding signal (z-score): 0.805
Fuc(a1-2)Gal6S(b1-4)Glc
  glycan array binding signal (z-score): -0.399
[2]
  glycan array binding signal (z-score): 3.97
[3]
  glycan array binding signal (z-score): -0.238
[4]
  glycan array binding signal (z-score): 3.4
[5]
  glycan array binding signal (z-score): 1.3
[6]
  glycan array binding signal (z-score): -0.388
[7]
  glycan array binding signal (z-score): -0.301
[8]
  glycan array binding signal (z-score): -0.411
[9]
  glycan array binding signal (z-score): 2.27
[10]
  glycan array binding signal (z-score): -0.026
[11]
  glycan array binding signal (z-score): -0.424
[12]
  glycan array binding signal (z-score): -0.311
[13]
  glycan array binding signal (z-score): 0.003
[14]
  glycan array binding signal (z-score): 4.37
[15]
  glycan array binding signal (z-score): 4.81
[16]
  glycan array binding signal (z-score): 5.37
Gal(b1-4)Glc
  glycan array binding signal (z-score): -0.309
[17]
  glycan array binding signal (z-score): -0.352
[18]
  glycan array binding signal (z-score): -0.449
[19]
  glycan array binding signal (z-score): -0.419
[20]
  glycan array binding signal (z-score): 3.41
[21]
  glycan array binding signal (z-score): 0.332
[22]
  glycan array binding signal (z-score): -0.438
Gal3S4S(b1-4)GlcNAc
  glycan array binding signal (z-score): -0.417
Gal6S(b1-3)GlcNAc6S
  glycan array binding signal (z-score): 5.12
Gal6S(b1-4)Glc6S
  glycan array binding signal (z-score): 4
Gal6S(b1-4)GlcNAc
  glycan array binding signal (z-score): 3.76
Gal6S(b1-4)GlcNAc6S
  glycan array binding signal (z-score): 4.85
[23]
  glycan array binding signal (z-score): -0.401
